Experimental data published in PubChem BioAssay AID1159580 (chemical genetic matrix, 2015).
In all, about 5,500 compounds went through this assay and about 2,000 (36%) were called active. Another 18% or so got no clear call; they are omitted. Cut-off read from the data, not from the text of the source: active = normalized growth mostly below about 0.91 (no sharp cut-off); inconclusive = no clear call, values can overlap the other calls; inactive = mostly above about 0.92. The list shows a part of the results.

Test: chemical genetic growth profiling, strain panel (AID 1159580);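 note: tested at 20 µM; growth read once vehicle control cultures reached saturation at 30 °C; 1 = growth at the plate median or of vehicle wells; lower values mean less growth of the strain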
Settings: growth OD

Measured: normalized growth

NS(=O)(=O)c1ccc(-n2ncc3ccccc3c2=O)cc1
inactive: S. cerevisiae deletion strains, locus YAL013W, strain DEP1, active compounds read low 1.02 | S. cerevisiae deletion strains, locus YBR229C, strain ROT2, active compounds read low 1.01 | S. cerevisiae deletion strains, locus YCL061C, strain MRC1, active compounds read low 1.01 | S. cerevisiae deletion strains, locus YDL101C, strain DUN1, active compounds read low 1.04 | S. cerevisiae deletion strains, locus YDL134C, strain PPH21, active compounds read low 1.02 | S. cerevisiae deletion strains, locus YDR150W, strain NUM1, active compounds read low 0.989 | S. cerevisiae deletion strains, locus YEL061C, strain CIN8, active compounds read low 0.987 | S. cerevisiae deletion strains, locus YGR078C, strain PAC10, active compounds read low 1.02 | S. cerevisiae deletion strains, locus YHR030C, strain SLT2, active compounds read low 1.05 | S. cerevisiae deletion strains, locus YHR087W, strain rtc3, active compounds read low 1 | S. cerevisiae deletion strains, locus YJR043C, strain POL32, active compounds read low 1.01 | S. cerevisiae deletion strains, locus YJR075W, strain HOC1, active compounds read low 1.02 | S. cerevisiae deletion strains, locus YKL190W, strain CNB1, active compounds read low 1 | S. cerevisiae deletion strains, locus YLR039C, strain RIC1, active compounds read low 1.01 | S. cerevisiae deletion strains, locus YLR058C, strain SHM2 (second series), active compounds read low 0.994 | S. cerevisiae deletion strains, locus YLR085C, strain ARP6, active compounds read low 0.984 | S. cerevisiae deletion strains, locus YLR262C, strain YPT6, active compounds read low 1.06 | S. cerevisiae deletion strains, locus YML094W, strain GIM5, active compounds read low 0.986 | S. cerevisiae deletion strains, locus YMR219W, strain ESC1, active compounds read low 1 | S. cerevisiae deletion strains, locus YMR263W, strain SAP30, active compounds read low 1.01 | S. cerevisiae deletion strains, locus YMR307W, strain GAS1, active compounds read low 0.981 | S. cerevisiae deletion strains, locus YNL153C, strain GIM3, active compounds read low 0.996 | S. cerevisiae deletion strains, locus YNL298W, strain CLA4 (second series), active compounds read low 1.01 | S. cerevisiae deletion strains, locus YNL322C, strain KRE1, active compounds read low 1.01 | S. cerevisiae deletion strains, locus YNR030W, strain Alg12, active compounds read low 1.01 | S. cerevisiae deletion strains, locus YPL055C, strain LGE1, active compounds read low 1.02 | S. cerevisiae deletion strains, locus YPL241C, strain CIN2, active compounds read low 1.03 | S. cerevisiae deletion strains, locus YPR135W, strain CTF4, active compounds read low 1.06 | S. cerevisiae strains, strain wild type, active compounds read low 1.01
